Test results: PubChem BioAssay (NCI)
The panel holds about 79,000 compounds, 15% with a hit somewhere; the sample as a whole holds those more often. Calls of active or inactive are those of the source. Cut-off read from the data, not from the text of the source: active = growth inhibition above about 70%; inactive = the rest.

Columns and labels:
[1] = NCI Yeast Anticancer Drug Screen. Data for the mlh1 strain (AID 171);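 note: 0% = growth of vehicle-treated control cultures of the same strain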; settings: S. cerevisiae mlh1 strain growth inhibition, hits give high values
Method in brief: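 Yeast carrying a defined genetic alteration in DNA damage repair or cell cycle control were exposed to test compounds. Growth inhibition was measured relative to vehicle-treated controls.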

[2] = NCI Yeast Anticancer Drug Screen. Data for the sgs1 strain (AID 173);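 note: 0% = growth of vehicle-only control cultures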; settings: S. cerevisiae sgs1 mutant, hits give high values
Method in brief: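 Yeast mutant strains carrying defined defects in DNA damage repair or cell cycle control were exposed to test compounds. Growth inhibition was scored against vehicle-treated controls.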

[3] = NCI Yeast Anticancer Drug Screen. Data for the rad18 strain (AID 177); settings: S. cerevisiae rad18 mutant growth inhibition, hits give high values
Method in brief: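 Yeast carrying a defined DNA damage repair alteration were exposed to compounds. Growth inhibition was expressed relative to vehicle-treated controls.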

[4] = NCI Yeast Anticancer Drug Screen. Data for the wt1 strain (AID 149);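 note: 0% = growth of vehicle-treated wt1 cultures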; settings: S. cerevisiae wt1 strain (SPY 50644) growth inhibition, hits give high values
Method in brief: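 The wt1 strain was treated with compounds, and growth was compared with vehicle-treated cultures to give inhibition.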

[5] = NCI Yeast Anticancer Drug Screen. Data for the rad50EPP+ strain (AID 151);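 note: 0% = growth of vehicle-treated control cultures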; settings: S. cerevisiae rad50 mutant strain, hits give high values
Method in brief: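 Yeast strain carrying rad50 alteration (rad50EPP+) exposed to compounds; growth inhibition measured relative to vehicle-treated controls.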

[6] = NCI Yeast Anticancer Drug Screen. Data for the mgt1 strain (AID 153); settings: S. cerevisiae mgt1 mutant growth inhibition, hits give high values
Method in brief: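 Yeast mgt1 strain (DNA repair/cell-cycle alteration panel) exposed to compounds; growth inhibition measured relative to vehicle-treated controls.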

[7] = NCI Yeast Anticancer Drug Screen. Data for the rad50 strain (AID 155);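 note: 0% = growth of vehicle-only cultures of the same strain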; settings: S. cerevisiae rad50 strain growth inhibition, hits give high values
Method in brief: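 Cells are treated with compound, grown, and their growth is then scored against vehicle-only cultures of the same repair-deficient yeast strain.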

[8] = NCI Yeast Anticancer Drug Screen. Data for the mec2-1 strain (AID 157); settings: S. cerevisiae mec2-1 strain, hits give high values
Method in brief: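 mec2-1 yeast strain, carrying an alteration in DNA damage repair or cell cycle control, was exposed to compounds; growth inhibition was measured relative to vehicle-treated controls.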

[9] = NCI Yeast Anticancer Drug Screen. Data for the rad14 strain (AID 159);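 note: 0% = growth of vehicle-treated control cultures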; settings: S. cerevisiae rad14 strain growth inhibition, hits give high values
Method in brief: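 Readout: yeast growth inhibition, referenced to vehicle-only cultures. Strain bears a defined alteration in DNA damage repair.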

[10] = NCI Yeast Anticancer Drug Screen. Data for the sgs1 mgt1 strain (AID 161);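 note: 0% = growth of cultures given vehicle only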; settings: S. cerevisiae sgs1 mgt1 strain, hits give high values
Method in brief: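 This yeast growth screen uses a strain with defined DNA-repair lesions; compound-treated growth is compared with vehicle-treated growth.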

[11] = NCI Yeast Anticancer Drug Screen. Data for the CLN2oe strain (AID 163);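 note: 0% = growth of vehicle-only control cultures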; settings: S. cerevisiae CLN2oe strain, hits give high values
Method in brief: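 Yeast cells carrying a defined cell-cycle control alteration were exposed to test compounds. Growth inhibition was scored against vehicle-treated control cultures.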

[12] = NCI Yeast Anticancer Drug Screen. Data for the cln2 rad14 strain (AID 165);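 note: 0% = growth equal to vehicle treated cultures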; settings: S. cerevisiae cln2 rad14 strain, hits give high values
Method in brief: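 Yeast carrying cln2 and rad14 alterations (cell cycle control and DNA damage repair) were exposed to compounds. Growth inhibition was measured against vehicle-treated controls.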

[13] = NCI Yeast Anticancer Drug Screen. Data for the bub3 strain (AID 167); settings: S. cerevisiae bub3 mutant strain, hits give high values
Method in brief: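 Part of a panel of yeast mutants defective in DNA damage repair or cell cycle regulation. Each strain is grown with compound, and inhibition is calculated relative to solvent-treated cultures.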

[14] = NCI Yeast Anticancer Drug Screen. Data for the wt2 strain (AID 169);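 note: 0% = growth of vehicle-treated yeast cultures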; settings: S. cerevisiae wt2 strain growth inhibition, hits give high values
Method in brief: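 Yeast cells were exposed to test compounds, and growth inhibition was measured relative to vehicle-treated controls.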

[15] = NCI Yeast Anticancer Drug Screen. Data for the mlh1 rad18 strain (AID 175); settings: S. cerevisiae mlh1 rad18 strain growth inhibition, hits give high values
Method in brief: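 Growth inhibition of the yeast strain was measured after compound exposure and expressed relative to vehicle-treated controls. The strain carries defined defects in DNA damage repair.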

[16] = at 5.0 µM (retest, dose inferred, filed as 0.5)
[17] = at 50.0 µM (retest, dose inferred, filed as 5.0)

Measured: growth inhibition

O=[N+]([O-])C(=C(NCc1ccccc1)NCc1ccccc1)C(Cl)=C(Cl)Cl
active: [1]; at 100.0 µM 85% | [2]; at 100.0 µM 83% | [3]; at 100.0 µM 85%
inactive: [1]; at 1.2 µM 4% | [1]; at 3.7 µM 1% | [1]; at 11.0 µM 9% | [1]; at 33.0 µM 25% | [2]; at 1.2 µM 1% | [2]; at 3.7 µM 7% | [2]; at 11.0 µM 15% | [2]; at 33.0 µM 39% | [3]; at 1.2 µM -1% | [3]; at 3.7 µM 1% | [3]; at 11.0 µM 5% | [3]; at 33.0 µM 20%

CSc1ccc2c(c1)C(N1CCN(C)CC1)Cc1ccccc1S2 (stereo unspecified)
inactive: [4]; at 1.2 µM -58% | [4]; at 3.7 µM -61% | [4]; at 11.0 µM -57% | [4]; at 33.0 µM -6% | [5]; at 1.2 µM -27% | [5]; at 3.7 µM -45% | [5]; at 11.0 µM -37% | [5]; at 33.0 µM -4% | [6]; at 1.2 µM -33% | [6]; at 3.7 µM -31% | [6]; at 11.0 µM -49% | [7]; at 1.2 µM -34% | [7]; at 3.7 µM -47% | [7]; [16] 28% | [7]; at 11.0 µM -25% | [7]; [17] 67% | [8]; at 1.2 µM -75% | [8]; at 3.7 µM -83% | [8]; [16] 15% | [8]; at 11.0 µM -4% | [9]; at 1.2 µM -55% | [9]; at 3.7 µM -36% | [9]; at 11.0 µM 5% | [11]; at 1.2 µM -17% | [11]; at 3.7 µM 5% | [11]; at 11.0 µM 13% | [11]; at 33.0 µM 52% | [13]; at 1.2 µM -68% | [13]; at 3.7 µM -46% | [13]; at 11.0 µM 14% | [14]; at 1.2 µM -59% | [14]; at 3.7 µM -35% | [14]; at 11.0 µM -46% | [14]; at 33.0 µM 6% | [1]; at 1.2 µM -67% | [1]; at 3.7 µM -68% | [1]; at 11.0 µM -37% | [2]; at 1.2 µM -34% | [2]; at 3.7 µM -84% | [2]; at 11.0 µM -27% | [15]; [16] 35% | [3]; at 1.2 µM -44% | [3]; at 3.7 µM -72% | [3]; at 11.0 µM -44%
active: [4]; at 100.0 µM 99% | [5]; at 100.0 µM 91% | [6]; at 33.0 µM 74% | [6]; at 100.0 µM 99% | [7]; at 33.0 µM 76% | [7]; at 50.0 µM 88.1% | [7]; at 100.0 µM 98% | [8]; at 33.0 µM 83% | [8]; [17] 78% | [8]; at 50.0 µM 78.6% | [8]; at 100.0 µM 99% | [9]; at 33.0 µM 98% | [9]; at 100.0 µM 99% | [10]; [16] 98% | [10]; [17] 86% | [10]; at 50.0 µM 84.2% | [11]; at 100.0 µM 99% | [12]; [16] 91% | [12]; [17] 88% | [12]; at 50.0 µM 76% | [13]; [16] 98% | [13]; at 33.0 µM 91% | [13]; [17] 86% | [13]; at 50.0 µM 81.7% | [13]; at 100.0 µM 98% | [14]; at 100.0 µM 99% | [1]; at 33.0 µM 88% | [1]; at 100.0 µM 98% | [2]; at 33.0 µM 70% | [2]; at 100.0 µM 98% | [15]; [17] 89% | [15]; at 50.0 µM 92.8% | [3]; at 33.0 µM 75% | [3]; at 100.0 µM 98%

CC1=NN(C(=O)CC(=O)N(C(=O)c2ccccc2)c2ccc(Cl)cc2)C(=O)C1N=Nc1ccc([N+](=O)[O-])cc1 (stereo unspecified)
active: [6]; at 100.0 µM 71% | [7]; at 33.0 µM 74% | [7]; [17] 89% | [7]; at 50.0 µM 84.5% | [7]; at 100.0 µM 74% | [8]; at 50.0 µM 83.6% | [10]; at 50.0 µM 77.7% | [11]; at 33.0 µM 75% | [11]; at 100.0 µM 77% | [13]; at 50.0 µM 85% | [13]; at 100.0 µM 71% | [14]; at 33.0 µM 87% | [14]; at 100.0 µM 82% | [15]; [17] 75% | [15]; at 50.0 µM 81% | [3]; at 33.0 µM 85% | [3]; at 100.0 µM 84%
inactive: [4]; at 1.2 µM -43% | [4]; at 3.7 µM -1% | [4]; at 11.0 µM 10% | [4]; at 33.0 µM 26% | [4]; at 100.0 µM 37% | [5]; at 1.2 µM 6% | [5]; at 3.7 µM 26% | [5]; at 11.0 µM 39% | [5]; at 33.0 µM 41% | [5]; at 100.0 µM 32% | [6]; at 1.2 µM 0% | [6]; at 3.7 µM 7% | [6]; at 11.0 µM 35% | [6]; at 33.0 µM 62% | [7]; at 1.2 µM -3% | [7]; at 3.7 µM 8% | [7]; [16] 41% | [7]; at 11.0 µM 50% | [8]; at 1.2 µM -3% | [8]; at 3.7 µM 8% | [8]; [16] 8% | [8]; at 11.0 µM 41% | [8]; at 33.0 µM 67% | [8]; [17] 56% | [8]; at 100.0 µM 68% | [9]; at 1.2 µM -1% | [9]; at 3.7 µM 7% | [9]; at 11.0 µM 23% | [9]; at 33.0 µM 44% | [9]; at 100.0 µM 53% | [10]; [16] -1% | [10]; [17] 49% | [11]; at 1.2 µM -11% | [11]; at 3.7 µM 6% | [11]; at 11.0 µM 48% | [12]; [16] 63% | [12]; [17] 66% | [12]; at 50.0 µM 55.8% | [13]; at 1.2 µM -5% | [13]; at 3.7 µM -6% | [13]; [16] 4% | [13]; at 11.0 µM 30% | [13]; at 33.0 µM 63% | [13]; [17] 67% | [14]; at 1.2 µM -4% | [14]; at 3.7 µM 7% | [14]; at 11.0 µM 64% | [1]; at 1.2 µM 0% | [1]; at 3.7 µM 8% | [1]; at 11.0 µM 36% | [1]; at 33.0 µM 59% | [1]; at 100.0 µM 69% | [2]; at 1.2 µM 0% | [2]; at 3.7 µM 14% | [2]; at 11.0 µM 46% | [2]; at 33.0 µM 68% | [2]; at 100.0 µM 69% | [15]; [16] 24% | [3]; at 1.2 µM 4% | [3]; at 3.7 µM 11% | [3]; at 11.0 µM 62%
